Source: PubChem BioAssay AID1159580 (chemical genetic matrix, 2015)
Several values for one entry are separate records, joined by “and”; a condition that tells them apart may be missing. Equal entries are not always repeated. The whole screen tested about 5,500 compounds, of which about 2,000 (36%) were called active. Not shown: some 18% with an inconclusive outcome. Cut-off read from the data, not from the text of the source: active = normalized growth mostly below about 0.91 (no sharp cut-off); inconclusive = no clear call, values can overlap the other calls; inactive = mostly above about 0.92. Some of the results follow.

Assay: chemical genetic growth profiling, strain panel (AID 1159580);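 note: tested at 20 µM; growth read once vehicle control cultures reached saturation at 30 °C; 1 = growth at the plate median or of vehicle wells; lower values mean less growth of the strain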
Details: S. cerevisiae deletion strains, growth OD

Measured: normalized growth

COP(=S)(OC)Oc1ccc([N+](=O)[O-])cc1
inactive: locus YAL013W, strain DEP1, stronger effect = lower value 1.03 | locus YAL021C, strain ccr4, stronger effect = lower value 1.01 | locus YAL026C, strain drs2, stronger effect = lower value 0.995 | locus YAL030W, strain snc1, stronger effect = lower value 1 | locus YBL061C, strain skt5, stronger effect = lower value 1 | locus YBR009C, strain hhf1, stronger effect = lower value 0.995 | locus YBR021W, strain FUR4, stronger effect = lower value 1.01 | locus YBR023C, strain chs3, stronger effect = lower value 0.994 | locus YBR171W, strain sec66, stronger effect = lower value 0.994 | locus YBR229C, strain ROT2, stronger effect = lower value 0.96 | locus YBR231C, strain swc5, stronger effect = lower value 0.988 | locus YBR279W, strain paf1, stronger effect = lower value 1 | locus YCL011C, strain gbp2, stronger effect = lower value 0.992 | locus YCL016C, strain dcc1, stronger effect = lower value 0.99 | locus YCL029C, strain bik1, stronger effect = lower value 0.975 | locus YCL061C, strain MRC1, stronger effect = lower value 0.991 | locus YCL069W, strain vba3, stronger effect = lower value 0.996 | locus YCR088W, strain abp1, stronger effect = lower value 0.99 | locus YDL005C, strain med2, stronger effect = lower value 0.991 | locus YDL035C, strain GPR1, stronger effect = lower value 0.988 | locus YDL040C, strain nat1, stronger effect = lower value 0.993 | locus YDL074C, strain BRE1, stronger effect = lower value 0.949 | locus YDL101C, strain DUN1, stronger effect = lower value 0.973 | locus YDL134C, strain PPH21, stronger effect = lower value 0.988 | locus YDL185W, strain tfp1, stronger effect = lower value 0.958 | locus YDL192W, strain arf1, stronger effect = lower value 0.972 | locus YDR001C, strain nth1, stronger effect = lower value 1 | locus YDR069C, strain doa4, stronger effect = lower value 0.956 | locus YDR101C, strain arx1, stronger effect = lower value 0.984 | locus YDR137W, strain rgp1, stronger effect = lower value 0.885 | locus YDR150W, strain NUM1, stronger effect = lower value 0.975 | locus YDR159W, strain sac3, stronger effect = lower value 0.981 | locus YDR162C, strain NBP2, stronger effect = lower value 0.978 | locus YDR195W, strain ref2 1 | locus YDR297W, strain sur2, stronger effect = lower value 0.996 | locus YDR318W, strain mcm21, stronger effect = lower value 0.98 | locus YDR334W, strain swr1, stronger effect = lower value 0.998 | locus YDR335W, strain msn5, stronger effect = lower value 1.01 | locus YDR388W, stronger effect = lower value 0.983 | locus YDR392W, strain spt3, stronger effect = lower value 0.922 | locus YDR502C, strain sam2, stronger effect = lower value 0.971 | locus YEL003W, strain gim4, stronger effect = lower value 0.996 | locus YEL037C, strain rad23, stronger effect = lower value 0.999 | locus YEL061C, strain CIN8 (second series), stronger effect = lower value 1 | locus YEL061C, strain CIN8, stronger effect = lower value 0.976 | locus YER015W, strain faa2, stronger effect = lower value 0.996 | locus YER016W, strain bim1, stronger effect = lower value 0.997 | locus YER110C, stronger effect = lower value 0.963 | locus YER111C, strain swi4, stronger effect = lower value 1 | locus YER155C, strain BEM2 (second series), stronger effect = lower value 0.94 | locus YER155C, strain BEM2, stronger effect = lower value 1.01 | locus YER167W, strain BCK2, stronger effect = lower value 0.979 | locus YFR010W, strain ubp6, stronger effect = lower value 0.999 | locus YGL078C, strain dbp3, stronger effect = lower value 0.985 | locus YGL086W, strain mad1, stronger effect = lower value 0.994 | locus YGL167C, strain pmr1, stronger effect = lower value 0.992 | locus YGL173C, strain kem1, stronger effect = lower value 0.99 | locus YGL227W, strain vid30, stronger effect = lower value 0.993 | locus YGL240W, strain doc1, stronger effect = lower value 0.987 | locus YGL248W, strain PDE1, stronger effect = lower value 0.966 | locus YGL253W, strain hxk2, stronger effect = lower value 0.999 | locus YGR078C, strain PAC10, stronger effect = lower value 0.989 | locus YGR135W, strain pre9, stronger effect = lower value 0.976 | locus YGR229C, strain SMI1, stronger effect = lower value 0.99 | locus YGR252W, strain gcn5, stronger effect = lower value 0.968 | locus YHR013C, strain ard1, stronger effect = lower value 1.02 | locus YHR027C, strain rpn1, stronger effect = lower value 0.987 | locus YHR030C, strain SLT2, stronger effect = lower value 0.998 and 0.993 | locus YHR079C, strain IRE1 (second series), stronger effect = lower value 0.984 | locus YHR079C, strain IRE1, stronger effect = lower value 0.988 | locus YHR094C, strain hxt1, stronger effect = lower value 0.987 | locus YHR129C, strain ARP1, stronger effect = lower value 0.978 | locus YHR142W, strain chs7, stronger effect = lower value 0.965 | locus YHR200W, strain rpn10, stronger effect = lower value 0.987 | locus YIL066C, strain RNR3, stronger effect = lower value 0.967 | locus YIL073C, strain SPO22, stronger effect = lower value 0.993 | locus YIL125W, strain kgd1, stronger effect = lower value 0.971 | locus YIR030C, strain dcg1, stronger effect = lower value 0.98 | locus YJL092W, strain hpr5, stronger effect = lower value 0.996 | locus YJL095W, strain BCK1 (second series), stronger effect = lower value 0.993 | locus YJL095W, strain BCK1, stronger effect = lower value 0.974 and 1.01 | locus YJL115W, strain asf1, stronger effect = lower value 0.986 | locus YJL129C, strain trk1, stronger effect = lower value 0.988 | locus YJL134W, strain LCB3, stronger effect = lower value 0.984 | locus YJL154C, strain vps35, stronger effect = lower value 1 | locus YJL164C, strain tpk1, stronger effect = lower value 0.99 | locus YJL166W, strain qcr8, stronger effect = lower value 0.983 | locus YJL168C, strain set2, stronger effect = lower value 0.982 | locus YJL187C, strain SWE1 (second series), stronger effect = lower value 0.983 | locus YJL187C, strain SWE1, stronger effect = lower value 1.02 | locus YJR043C, strain POL32, stronger effect = lower value 0.983 | locus YJR066W, strain TOR1, stronger effect = lower value 0.953
